# Screening results from PubChem.
# Only some compounds are listed: those with a hit (about 19% of all), similar ones and a draw of the others.
# KB-V1 MDR tox: KB-V1 MDR subline cytotoxicity. KB-V1 MDR cells viability, CellTiter-Glo, 72 h. Potency, µM (titrated, usually from 46.1 µM), most hits filed as cytotoxic. 400,000 compounds, 3.4% hits; further: nearly all actives have a fitted effect of over 60% in size
#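 In this primary screen, KB-V1 cells overexpressing P-gp are incubated with library compounds (lowest to highest concentration) for 72 h at 37 degrees C before a luminescent ATP viability read.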
# HT1080 IDH1KD tx: toxicity to HT-1080 IDH1 knockdown cells (counter line). HT-1080 IDH1 knockdown viability, ATP luminescence, 48 h. Potency, µM (doses to about 46.1 µM), actives largely listed as cytotoxic. 360,000 compounds, 2% hits. AID 686971
#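 Knockdown cells (IDH1KD HT-1080) received compounds 2 h after plating at 750 cells/well and were kept 48 h at 37 °C in 5% FBS RPMI. A CellTiter-Glo luminescence read gave % activity for curve fitting.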
# HT1080-NT tox: kills 2HG-producing HT-1080-NT fibrosarcoma cells. HT-1080-NT fibrosarcoma viability, CellTiter-Glo ATP luminescence, 48 h. 360,000 compounds, 1.6% hits. AID 686970. Potency, µM (top dose mostly 46.1 µM), actives largely listed as cytotoxic;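 further: NT is the 2HG producing partner of a matched IDH1 knockdown line; nearly all actives have a fitted effect of over 55% in size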
#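 Viability by CellTiter-Glo luminescence after 48 h compound exposure at 37C of HT-1080-NT cells (750/well, RPMI, 5% FBS). % activity scaled between DMSO wells and medium-only wells, then curve-fitted and categorized by curve class.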
# TDP1 cell noCPT: qHTS for Inhibitors of human tyrosyl-DNA phosphodiesterase 1 (TDP1): qHTS in cells in absence of CPT; DT40 Tdp1-/- hTDP1 cells, no CPT, ATP luminescence, 48 h; Potency, µM (doses to about 46.2 µM), most hits filed as inhibitors; 420,000 compounds, 15% hits; further: nearly all actives have a fitted effect of over 55% in size
#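 Camptothecin absent (DMSO only). Human TDP1-complemented DT40 knockout cells, 400 cells/well, 37 °C for minimum 48 hr; ATP measured via CellTiter-Glo, 30 min dark incubation, luminescence.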
# KB-3-1 tox: KB-3-1 parental cell cytotoxicity; 400,000 compounds, 1.4% hits; KB-3-1 viability, CellTiter-Glo ATP luminescence, 72 h; AID 1347075; Potency, µM (titrated, usually from 46.1 µM), most hits filed as cytotoxic; further: nearly all actives have a fitted effect of over 60% in size
#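 Parental KB-3-1 adenocarcinoma cells in phenol-red-free DMEM with 10% FBS were pin-treated with compounds at several concentrations, incubated 72 h at 37 °C, and viability read by CellTiter-Glo luminescence; concentration-effect curves were fitted after normalization.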
# TDP1 cell CPT: growth inhibition of DT40 Tdp1-/-;hTDP1 cells with camptothecin (screen for TDP1 inhibitors) | chicken DT40 Tdp1-/-;hTDP1 cells + 20 nM CPT, ATP luminescence, 48 h | Potency, µM (doses to about 46.2 µM), usual class: inhibitors | 420,000 compounds, 12% hits | AID 686979; further: nearly all actives have a fitted effect of over 55% in size
#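 Chicken DT40 Tdp1-/- cells stably complemented with human TDP1 were seeded at 400 cells/well in medium containing 20 nM camptothecin, exposed to pin-transferred compounds, and grown at 37 °C for at least 48 hr. Viability was read as ATP luminescence.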
# Numbers stand for hits; . = inactive; ? = inconclusive; / = no result given. The call rests on the fitted dose curve; in most records, active means well fitted curve in the direction sought with a large enough effect; inconclusive means small, poorly fitted or top-dose-only effect, or another doubt; inactive means no such curve, though single readings can be large; an effect the other way counts as inactive or inconclusive.
SMILES,KB-V1 MDR tox,HT1080 IDH1KD tx,HT1080-NT tox,TDP1 cell noCPT,KB-3-1 tox,TDP1 cell CPT
Cc1cc2nc(CO)[nH]c2cc1C,.,.,.,.,.,.
COc1ccc(OC)c(NC(=O)CC2Oc3ccccc3NC2=O)c1 (stereo unspecified),.,.,.,.,.,.
CCOC(=O)N1C(=O)NC(=O)C1c1ccc(Cl)cc1 (stereo unspecified),?,.,.,.,.,.
CC1(C)N=C(N)N=C(N)N1c1ccc(CCCCc2ccccc2)cc1,.,0.73µM,?,0.37µM,?,0.65µM
COc1ccc(CCNC(=O)C(=O)NCCC2CCCCN2S(=O)(=O)c2cccs2)cc1 (stereo unspecified),.,.,.,?,.,?
CCCCn1c(SCC(=O)Nc2cc(C)on2)nc2cc(S(N)(=O)=O)ccc21,?,.,.,.,.,.
CC(C)[C@H](CO)Nc1nc(Nc2ccc(C(=O)O)c(Cl)c2)c2ncn(C(C)C)c2n1,/,/,/,.,/,.
Cc1nn2c(N3CCOCC3)cc(C(C)C)nc2c1-c1ccccc1,.,.,.,.,.,?
Cc1ccc(OCCC(=O)Nc2ccc(S(=O)(=O)N3CCCC3)cc2)cc1,.,.,.,15µM,.,?
CCOc1ccc(NC(=O)N2CC(C)OC(C)C2)cc1 (stereo unspecified),?,.,.,.,.,.
Cc1ccc(NC(=O)Nc2ccc(F)cc2)cc1Cl,.,.,.,23µM,.,?
C/C=C(\C)C(=O)OC1[C@H](OC(C)=O)C2(CO)C(CC1(C)C)C1=CCC3C4(C)CCC(O[C@@H]5O[C@H](C(=O)O)[C@@H](O[C@@H]6O[C@H](CO)[C@@H](O)[C@H](O)[C@H]6O)[C@H](O)[C@H]5O[C@H]5O[C@H](CO)[C@@H](O)[C@H](O)[C@H]5O)[C@](C)(CO)C4CCC3(C)[C@]1(C)C[C@H]2O (stereo partly specified),?,/,/,15µM,.,12µM
CC(=O)N1CCN(C(=O)C(=O)Nc2c3c(nn2-c2ccc(Cl)cc2)CSC3)CC1,.,/,/,.,.,.
Cc1ccccc1NS(=O)(=O)c1cc(C(=O)N2CCc3ccccc3C2)ccc1C,7.31µM,.,.,.,.,.
CC1CCCN(S(=O)(=O)c2ccc(C(=O)Nc3nnc(-c4ccccn4)o3)cc2)C1 (stereo unspecified),?,.,.,21µM,?,?
O=C(NNC(=O)c1sc2ccccc2c1Cl)Nc1ccc(Cl)cc1,?,.,.,.,.,.
O=S(=O)(NCc1c(Cl)cccc1Oc1ccccc1)c1ccc(F)cc1,.,.,.,?,16.4µM,?
O=C(c1ccc(NS(=O)(=O)/C=C/c2ccccc2)cc1)N1CCCCC1,.,?,?,12µM,.,?
COc1ccc(NC(=S)N2CCC(c3ccc(C)cc3)C2)cc1 (stereo unspecified),.,.,.,?,.,?
CCOc1ccc(C(=O)NCC(c2cccs2)N(C)C)cc1OCC (stereo unspecified),23µM,.,.,.,.,.
CN(C)c1ccc(NS(=O)(=O)c2ccc(Cl)cc2)cc1,.,.,.,?,.,18.4µM
Cc1ccc(S(=O)(=O)Nc2ccccc2/C=N/c2nc3ccccc3n2C)cc1,.,21µM,?,?,?,?
CC(C)c1ccc(Nc2ncc3c(n2)CCN(C(=O)Nc2ccc(F)c(Cl)c2)C3)cc1,18.4µM,?,?,?,?,?
Cc1ccc(NC(=O)COc2ccccc2C#N)cc1S(=O)(=O)N1CCCCCC1,?,.,.,?,?,?
